Hits are enriched below; roughly 6.7% of the tested compounds scored in any of these assays.
T cruzi growth-1 – inhibitors of T. cruzi proliferation | T. cruzi beta-gal in NIH3T3, GalScreen luminescence, 90 h | inhibition, % at 8.34 µM | hit rate 5.9% among 77,000 | AID 624255;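 active = mean inhibition above about 93%, with at least 55% of replicates each passing it, limit read from the data, passing the limit was not always enough; inconclusive = only one of those two conditions holds; inactive = neither condition holds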
Pf Dd2 growth – blocks growth of Plasmodium falciparum Dd2 parasites; P. falciparum Dd2 growth, SYBR Green, 72 h; active compounds read low; activity change, % at 10 µM; hit rate 2.3% among 94,000; AID 1159554; in the data active = activity change below about -80%; inconclusive = no clear call, values can overlap the other calls
C diff growth – inhibitors of Clostridium difficile growth | Clostridium difficile clinical isolate growth, OD600, 24 h; active compounds read low | growth activity, negative = inhibition, % at 16 µg/mL (by protocol) | hit rate 0.25% among 86,000;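 active = mean growth activity at or below -80% and every replicate also at or below -80%; inconclusive = mean at or below -80% but some replicate above -80%; inactive = mean growth activity above -80%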;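 note: 0% = DMSO wells and -100% = levofloxacin 16 µg/mL wells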
T cruzi growth-2 – blocks T. cruzi growth in NIH3T3 host cells; inhibition, % at 8.35 µM; T. cruzi beta-gal in NIH3T3, GalScreen luminescence, 90 h; hit rate 72% among 5,600; shares compounds with T cruzi growth-1;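 active = mean replicate inhibition above about 95% and at least 55% of replicates individually reaching it, limit read from the data; inconclusive = only one of the two criteria is met; inactive = neither criterion is met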
T cruzi growth-3 – inhibitors of T. cruzi proliferation | T. cruzi beta-gal in NIH3T3, GalScreen luminescence, 90 h | inhibition, % at 2.09 µM | hit rate 21% among 5,600 | shares compounds with T cruzi growth-1;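 active = mean inhibition above about 95%, with at least 55% of replicates also reaching it, limit read from the data; inconclusive = meets just one of the two conditions; inactive = meets neither condition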;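 note: plate controls were neutral control median for no effect and positive control median for full effect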
NIH3T3 tox – NIH/3T3 (mouse) viability loss. shares compounds with T cruzi growth-1. NIH/3T3 viability, CellTiter-Glo ATP luminescence, 90 h. cytotoxicity (signal decrease), % at 8.35 µM. hit rate 14% among 5,600. AID 651742;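 active = mean signal decrease across replicates above about 35% based on untreated-well scatter, with enough replicates individually passing, limit read from the data; inconclusive = no rule stated though some were filed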;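 note: 0% = median of neutral control wells and 100% = median of positive control wells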
3T3 cytotox 2 – NIH/3T3 (mouse) viability loss; hit rate 56% among 5,600; inhibition, % at 24.9 µM; NIH/3T3 viability, CellTiter-Glo ATP luminescence, 90 h; shares compounds with T cruzi growth-1;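 active = mean loss of cell viability signal at or above a set limit, and enough replicates individually reaching it; inconclusive = meets only the mean limit or only the replicate share; inactive = meets neither condition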;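 note: 0% = median of neutral control wells and 100% = median of positive control wells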
* = called active by the depositor; u = inconclusive; x = no result given.

SMILES	T cruzi growth-1	Pf Dd2 growth	C diff growth	T cruzi growth-2	T cruzi growth-3	NIH3T3 tox	3T3 cytotox 2
CCCNC(=O)Nc1ccc2c(c1)C(=O)N(C)C[C@H](OC)[C@@H](C)CN(Cc1ccc(-c3ccccn3)cc1)[C@@H](C)CO2	68	-49	x	x	x	x	x
CO[C@H](CN(C)S(=O)(=O)c1ccc(F)cc1)[C@H](C)CN([C@@H](C)CO)S(=O)(=O)c1cccc(Cl)c1	91	-30	x	x	x	x	x
C[C@@H]1CN([C@@H](C)CO)C(=O)c2cccc(NC(=O)NC3CCCCC3)c2O[C@H]1CN(C)Cc1ccc(Cl)c(Cl)c1	u	-9	15	107*	73	14	70*
CCCC#Cc1ccc2c(c1)O[C@H](CN(C)C)[C@@H](C)CN([C@H](C)CO)S2(=O)=O	86	-7	3	x	x	x	x
O=C(Nc1ccccc1)N1CCCCN2[C@H](CO)[C@@H](c3ccc(Br)cc3)[C@H]2C1	85	-25	2	x	x	x	x
O=C(N[C@H]1CC[C@H](CCNS(=O)(=O)c2cccc(Cl)c2)O[C@@H]1CO)c1ccc(F)cc1	-1	-7	-12	x	x	x	x
COCC(=O)Nc1ccc2c(c1)C(=O)N(C)[C@@H]1CC[C@H](CC(=O)OC)O[C@H]1CO2	89	3	-5	x	x	x	x
N#Cc1cccc(-c2ccc3c(c2)[C@H]2[C@H](CCN2S(=O)(=O)c2ccccc2F)[C@@H](CO)N3)c1	107*	18	-1	u	67	30	55*
C[C@@H]1CN([C@H](C)CO)C(=O)c2cccc(NC(=O)c3nc4ccccc4s3)c2O[C@@H]1CN(C)Cc1ccc(-c2ccccc2)cc1	111*	-48	-1	107*	71	4	-9
C/C=C/c1cnc2c(c1)C(=O)N([C@@H](C)CO)C[C@H](C)[C@@H](CN(C)C(=O)NC1CCCCC1)O2	99	13	7	x	x	x	x
O=C(C[C@H]1C=C[C@H](NC(=O)c2ccncc2)[C@H](CO)O1)Nc1ccc(-c2ccccc2)cc1	x	16	-2	x	x	x	x
C[C@H]1CN([C@@H](C)CO)S(=O)(=O)c2ccc(C#Cc3ccc(F)cc3)cc2O[C@H]1CN(C)S(=O)(=O)c1ccc(F)cc1	107*	-22	4	105*	u	8	1
CCCC(=O)Nc1ccc2c(c1)C(=O)N(C)[C@H]1CC[C@@H](CC(=O)NCCN3CCCCC3)O[C@H]1CO2	99*	2	-8	98*	95	15	1
C[C@@H]1CN([C@H](C)CO)C(=O)c2cc(NS(=O)(=O)c3cccs3)ccc2O[C@@H](C)CCCCO[C@@H]1CN(C)Cc1ccc(C(F)(F)F)cc1	98*	-55	8	92	114*	-6	54*
COCC(=O)Nc1ccc2c(c1)C(=O)N(C)C[C@@H](OC)[C@@H](C)CN(Cc1cccc(F)c1)[C@H](C)CO2	-1	-15	x	x	x	x	x
C[C@@H]1CN([C@@H](C)CO)C(=O)c2c(c3ccccc3n2C)-c2ccccc2CO[C@@H]1CN(C)S(=O)(=O)c1ccccc1F	94	-71	-1	x	x	x	x
O=C(C[C@@H]1CC[C@H]2[C@@H](COC[C@@H](O)CN2S(=O)(=O)c2ccc(F)cc2)O1)NCC1CC1	-12	-2	-7	x	x	x	x
N#C[C@@H]1[C@H](c2ccc(C#Cc3cccc(F)c3)cc2)[C@@H](CO)N1C(=O)C1CC1	u	-45	-5	101*	95	3	71*
C[C@@H]1CCCCO[C@@H](CN(C)S(C)(=O)=O)[C@@H](C)CN([C@@H](C)CO)C(=O)c2cc(NS(C)(=O)=O)ccc2O1	17	24	-5	x	x	x	x
C[C@@H]1CCCCO[C@H](CN(C)Cc2ccc3c(c2)OCO3)[C@H](C)CN([C@H](C)CO)C(=O)c2cc(NC(=O)c3ccncc3)ccc2O1	114*	-35	-2	102*	15	-4	-9
CO[C@@H]1CN(C)C(=O)c2cc(NS(=O)(=O)c3cccc(C)c3)ccc2OC[C@@H](C)N(C(=O)Cc2cccnc2)C[C@H]1C	x	15	x	x	x	x	x
O=C(Cc1ccncc1)N1CC[C@@H]2[C@H]1c1cc(-c3ccccc3F)ccc1N[C@@H]2CO	118*	-60	-2	99*	27	-7	11
COc1ccc(CN2CC3(CN(C(=O)C4CCOCC4)C3)c3c(n(C)c4cc(OC)ccc34)[C@@H]2CO)cc1	x	-30	0	x	x	x	x
C[C@H]1CN([C@@H](C)CO)S(=O)(=O)c2ccc(C#Cc3ccccc3)cc2O[C@@H]1CN(C)C(=O)Cc1ccccn1	105*	-78	-10	105*	35	21	51*
CCCNC(=O)[C@H]1[C@H](CO)[C@H]2Cn3c(ccc(-c4ccccc4OC)c3=O)[C@H]2N1S(C)(=O)=O	x	37	2	x	x	x	x
SMILES	T cruzi growth-1	Pf Dd2 growth	C diff growth	T cruzi growth-2	T cruzi growth-3	NIH3T3 tox	3T3 cytotox 2
COc1ccccc1NC(=O)N1CCCCN2[C@H](CO)[C@H](c3ccc(-c4ccccc4)cc3)[C@@H]2C1	111*	7	-4	105*	93	18	32*
C[C@@H]1CN([C@H](C)CO)S(=O)(=O)c2ccc(-c3ccc(F)cc3)cc2O[C@@H]1CN(C)Cc1cccc(F)c1	74	-8	29	x	x	x	x
C[C@@H]1CN([C@@H](C)CO)C(=O)c2cc(C#Cc3ccccc3F)cnc2O[C@H]1CN(C)C(=O)Cc1ccncc1	117	-24	2	x	x	x	x
C[C@@H]1CCCCO[C@@H](CN(C)C(=O)Nc2cccc3ccccc23)[C@@H](C)CN([C@H](C)CO)C(=O)c2cc(NC(=O)c3ccccc3)ccc2O1	45	-53	6	x	x	x	x
C[C@@H]1CN([C@H](C)CO)C(=O)c2cc(C#CCN(C)C)cnc2O[C@H]1CN(C)Cc1ccccc1F	101*	-10	-1	83	29	15	5
C[C@@H]1CN([C@@H](C)CO)C(=O)c2cc(NS(=O)(=O)c3ccc(Cl)cc3)ccc2O[C@@H]1CN(C)S(=O)(=O)c1ccc(Cl)cc1	u	29	9	113*	42	28	65*
CC(C)CC#Cc1ccc2c(c1)O[C@H](CN(C)Cc1ccc(F)cc1)[C@H](C)CN([C@H](C)CO)S2(=O)=O	66	-74	15	x	x	x	x
Cc1noc(C)c1NC(=O)Nc1cccc2c1O[C@@H](CN(C)Cc1ccncc1)[C@H](C)CN([C@@H](C)CO)C2=O	110*	8	-3	-2	0	-6	-8
COc1ccccc1CN1CC[C@@H]2[C@H]1c1cc(-c3cccc(F)c3)ccc1N[C@@H]2CO	26	-76	-1	x	x	x	x
COc1cccc(C#Cc2ccc([C@@H]3[C@@H](CO)N(C(=O)C4CC4)[C@H]3C#N)cc2)c1	92	-32	-8	x	x	x	x
C[C@H](CO)N1C[C@H](C)[C@@H](CN(C)Cc2ccncc2)Oc2c(NC(=O)c3ccncc3)cccc2C1=O	44	18	-7	x	x	x	x

Screening results deposited in PubChem BioAssay by Broad Institute.
